In PubChem BioAssay AID1159580 (chemical genetic matrix, 2015):
In all, about 5,500 compounds went through this assay and about 2,000 (36%) were called active. Another 18% or so got no clear call; they are omitted. No stated cut-off is given here; in the data, active means normalized growth mostly below about 0.91 (no sharp cut-off); inconclusive means no clear call, values can overlap the other calls; inactive means mostly above about 0.92. The list shows a part of the results.

Test: chemical genetic growth profiling, strain panel (AID 1159580);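 further: tested at 20 µM; growth read once vehicle control cultures reached saturation at 30 °C; 1 = growth at the plate median or of vehicle wells; lower values mean less growth of the strain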
Conditions: S. cerevisiae deletion strains, growth OD

Measured: normalized growth

O=C(Nc1ccc(OC(F)(F)F)cc1)OC1CN(C(c2ccccc2)c2ccccc2)C1
inactive: locus YAR019C, strain CDC15, active compounds read low 1 | locus YBL105C, strain PKC1, active compounds read low 0.995 | locus YBR135W, strain CKS1, active compounds read low 0.996 | locus YBR136W, strain MEC1, active compounds read low 0.999 | locus YBR160W, strain CDC28, active compounds read low 0.999 | locus YDL017W, strain CDC7, active compounds read low 0.999 | locus YDL028C, strain MPS1, active compounds read low 1 | locus YDL101C, strain DUN1, active compounds read low 0.984 | locus YDL108W, strain KIN28, active compounds read low 0.991 | locus YDL132W, strain cdc53, active compounds read low 1 | locus YDL214C, strain PRR2, active compounds read low 0.993 | locus YDR052C, strain DBF4, active compounds read low 0.99 | locus YDR054C, strain cdc34, active compounds read low 0.988 | locus YDR226W, strain ADK1, active compounds read low 0.995 | locus YDR477W, strain SNF1, active compounds read low 0.988 | locus YER123W, strain YCK3, active compounds read low 0.96 | locus YER133W, strain GLC7, active compounds read low 0.992 | locus YFL009W, strain cdc4, active compounds read low 0.988 | locus YFL029C, strain CAK1, active compounds read low 0.992 | locus YFR003C, strain YPI1, active compounds read low 0.998 | locus YFR019W, strain FAB1, active compounds read low 0.983 | locus YFR028C, strain CDC14, active compounds read low 1.01 | locus YGR040W, strain KSS1, active compounds read low 0.987 | locus YGR052W, strain FMP48, active compounds read low 1.1 | locus YGR092W, strain DBF2, active compounds read low 0.961 | locus YHR030C, strain SLT2, active compounds read low 0.9 | locus YHR079C, strain IRE1, active compounds read low 1.02 | locus YHR082C, strain KSP1, active compounds read low 1.06 | locus YHR205W, strain SCH9, active compounds read low 0.981 | locus YIL147C, strain SLN1, active compounds read low 1 | locus YJL095W, strain BCK1, active compounds read low 0.96 | locus YJL128C, strain PBS2, active compounds read low 0.993 | locus YJL157C, strain FAR1, active compounds read low 0.986 | locus YJR016C, strain ILV3, active compounds read low 1.01 | locus YJR066W, strain TOR1 (second series), active compounds read low 0.981 | locus YJR066W, strain TOR1, active compounds read low 0.98 | locus YKL048C, strain ELM1, active compounds read low 0.961 | locus YKL067W, strain YNK1, active compounds read low 0.969 | locus YKL101W, strain HSL1, active compounds read low 0.982 | locus YKL193C, strain SDS22, active compounds read low 1.01 | locus YKL203C, strain TOR2, active compounds read low 1.02 | locus YLR113W, strain HOG1, active compounds read low 0.943 | locus YLR133W, strain CKI1, active compounds read low 0.972 | locus YLR403W, strain SFP1, active compounds read low 0.973 | locus YML070W, strain DAK1, active compounds read low 0.966 | locus YMR001C, strain CDC5, active compounds read low 1 | locus YMR205C, strain PFK2 (second series), active compounds read low 0.967 | locus YMR277W, strain FCP1, active compounds read low 1.01 | locus YNL006W, strain LST8, active compounds read low 0.994 | locus YNL020C, strain ARK1, active compounds read low 0.969 | locus YNL161W, strain CBK1, active compounds read low 1 | locus YNL183C, strain NPR1, active compounds read low 0.969 | locus YNL207W, strain RIO2, active compounds read low 0.985 | locus YNL222W, strain SSU72, active compounds read low 1 | locus YNL307C, strain MCK1 (second series), active compounds read low 1 | locus YOL078W, strain AVO1, active compounds read low 1 | locus YOL136C, strain PFK27, active compounds read low 0.986 | locus YOR061W, strain CKA2, active compounds read low 0.987 | locus YOR119C, strain RIO1, active compounds read low 1.06 | locus YOR231W, strain MKK1, active compounds read low 1.01 | locus YOR329C, strain SCD5, active compounds read low 0.999 | locus YPL031C, strain PHO85, active compounds read low 0.99 | locus YPL153C, strain RAD53, active compounds read low 0.961 | locus YPL204W, strain HRR25, active compounds read low 0.96 | locus YPL209C, strain IPL1, active compounds read low 0.984 | locus YPL256C, strain CLN2, active compounds read low 1 | locus YPR025C, strain CCL1, active compounds read low 1 | locus YPR106W, strain ISR1, active compounds read low 0.991 | locus YPR111W, strain DBF20, active compounds read low 0.977 | strain NNK1, active compounds read low 0.981 | strain TSCII, active compounds read low 1.01
